These results are taken from the antibiotic and cytotoxicity screens of Wong et al. (2023).

Out of some 39,000 compounds screened, about 3,300 (8.5%) were called active. What follows is part of a selection rich in actives, with near analogues and random picks from the rest.

This assay concerns HepG2. As to the kind of experiment: cytotoxicity call (relative viability < 0.9). As to conditions: 10 µM.
Take `O=C(Cc1ccccn1)NCC[C@@H]1CC[C@@H](NC(=O)CN2CCOCC2)[C@@H](CO)O1`: the cytotoxicity call was “inactive”. Next, `COc1ccc(S(=O)(=O)N(C)C[C@H]2OCCCC[C@H](C)Oc3ccc(NC(=O)Nc4ccc(F)cc4)cc3C(=O)N([C@@H](C)CO)C[C@H]2C)cc1`: “inactive”; `COc1cc([C@H]2OC[C@](O)(Cc3ccc(O[C@@H]4O[C@H](CO)[C@@H](O)[C@H](O)[C@H]4O)c(OC)c3)[C@@H]2CO)ccc1O`: “inactive”. Take `C[C@@](Cc1ccccc1)(NC(=O)CN)c1ccccc1`: the cytotoxicity call was “inactive”. In the case of `C[C@@H]1CN([C@@H](C)CO)C(=O)c2cc(NS(=O)(=O)c3ccc(Cl)cc3)ccc2O[C@@H](C)CCCCO[C@@H]1CN(C)S(=O)(=O)c1ccccc1` it was “active”. Next, `C[C@@H]1CN([C@H](C)CO)C(=O)c2cc(NS(C)(=O)=O)ccc2O[C@@H](C)CCCCO[C@@H]1CN(C)C(=O)c1ccncc1`: “inactive”; `C[C@H]1CCCCO[C@H](CN(C)C(=O)Nc2ccccc2)[C@@H](C)CN([C@@H](C)CO)C(=O)c2cc(NC(=O)Nc3ccc(F)cc3)ccc2O1`: “active”. Next, `C[C@@H]1CN([C@@H](C)CO)C(=O)c2cc(NC(=O)Cc3ccccc3)ccc2O[C@@H](C)CCCCO[C@H]1CN(C)Cc1ccccc1`: “inactive”; `Cc1ccccc1S(=O)(=O)N1C[C@@H](O)COC[C@@H]2O[C@H](CC(=O)N3CCC(Cc4ccccc4)CC3)CC[C@H]21`: “inactive”; `C[C@H](CO)N1C[C@H](C)[C@@H](CN(C)Cc2ccc(C(=O)Nc3ccccc3N)cc2)OCCCC[C@H](C)Oc2ccc(N(C)C)cc2C1=O`: “inactive”.

`C[C@@H]1CN([C@H](C)CO)C(=O)c2cc(NC(=O)Cc3ccccc3)ccc2O[C@@H](C)CCCCO[C@@H]1CN(C)Cc1ccc2c(c1)OCO2`: the cytotoxicity call was “inactive”. With `C[C@@H]1CN([C@@H](C)CO)C(=O)c2cc(NC(=O)Nc3ccc(C(F)(F)F)cc3)ccc2O[C@H]1CN(C)Cc1ccc(Oc2ccccc2)cc1`, the cytotoxicity call is “active”. On to `CS(=O)(=O)N1C[C@@H]2COC[C@@]2(CN2CCOCC2)C1`, for which the cytotoxicity call was “inactive”. For the compound `C[C@H]1CCCCO[C@H](CN(C)S(=O)(=O)c2ccc(Cl)cc2)[C@@H](C)CN([C@@H](C)CO)C(=O)c2cc(NC(=O)C3CCCCC3)ccc2O1`, the cytotoxicity call is “inactive”. Next, `C[C@H]1CN([C@@H](C)CO)C(=O)c2cc(C#CC3(O)CCCC3)cnc2O[C@@H]1CN(C)C(=O)Cc1ccccc1`: “inactive”; `Cc1ccc(S(=O)(=O)N2C[C@@H](O)COC[C@@H]3O[C@H](CC(=O)NCCCN(C)C)CC[C@H]32)cc1`: “inactive”. Next, `CC(=O)OCC(=O)O[C@@H]1[C@H]2[C@@H](OC(=O)c3ccccc3)[C@@H](C)C[C@]2(O)[C@H](OC(C)=O)[C@@]2(C)[C@H](OC(C)=O)[C@]1(OC(C)=O)C[C@H]1C(=O)C(C)(C)C[C@@H]12`: “inactive”; `C[C@@H]1CN([C@@H](C)CO)C(=O)c2cccc(NS(=O)(=O)c3cccs3)c2O[C@H]1CN(C)Cc1ccc(Cl)c(Cl)c1`: “inactive”.

With `C[C@@H]1CN([C@@H](C)CO)C(=O)c2cc(NC(=O)Nc3ccc(F)cc3)ccc2O[C@H]1CN(C)CC1CCCCC1`, the cytotoxicity call is “inactive”.

With `COc1ccc(S(=O)(=O)N(C)C[C@H]2OCc3cnnn3CCCC(=O)N([C@H](C)CO)C[C@H]2C)cc1`, the cytotoxicity call is “inactive”. In the case of `COc1ccc(S(=O)(=O)Nc2ccc3c(c2)C(=O)N(C)C[C@@H](OC)[C@H](C)CN(C(=O)NC(C)C)[C@H](C)CO3)cc1` it was “inactive”; in that of `C=CCOC(=O)[C@@H]1[C@H]2C(=O)O[C@H](c3ccccc3)[C@H](c3ccccc3)N2[C@H](c2ccc(OCCOC(=O)[C@H]3C[C@H]4C(=O)NCC(=O)N4[C@H]3c3ccc(O)cc3)cc2)[C@@]12C(=O)Nc1ccc(I)cc12`, “inactive”; in that of `COc1cccc(S(=O)(=O)N(C)C[C@@H]2Oc3ncc(-c4ccccc4)cc3C(=O)N([C@H](C)CO)C[C@@H]2C)c1`, “inactive”. In the case of `C[C@H]1CN([C@@H](C)CO)C(=O)c2cc(NC(=O)NC3CCCCC3)ccc2O[C@H]1CN(C)Cc1ccc(Oc2ccccc2)cc1` it was “inactive”. Next, `COCC#Cc1cnc2c(c1)C(=O)N([C@@H](C)CO)C[C@@H](C)[C@H](CN(C)C(=O)Nc1ccc(OC)cc1)O2`: “inactive”; `Cc1noc(C)c1NC(=O)Nc1cccc2c1O[C@H](CN(C)S(=O)(=O)c1cn(C)cn1)[C@@H](C)CN([C@H](C)CO)C2=O`: “inactive”. For `CCCCCCCCCc1ccc(OCCOCCOCCOCCOCCOCCOCCOCCOCCO)cc1`, the cytotoxicity call is “active”. `C[C@H](CO)N1C[C@H](C)[C@@H](CN(C)Cc2ccc(-c3ccccc3)cc2)Oc2ccc(NC(=O)Cc3cn(C)c4ccccc34)cc2CC1=O`: the cytotoxicity call was “inactive”. On to `CC(=O)Nc1ccc(OC(C)=O)cc1`, for which the cytotoxicity call was “inactive”. Next, `CN(C)CCC(c1ccc(Cl)cc1)c1ccccn1.O=C(O)C=CC(=O)O` (configuration not stated): “active”; `C[C@H](CO)N1C[C@H](C)[C@H](CN(C)CC2CC2)OCCCC[C@H](C)Oc2ccc(NC(=O)CCC(F)(F)F)cc2C1=O`: “inactive”; `COc1ccccc1CNC(=O)C[C@H]1C[C@H]2c3cc(NC(=O)Cc4ccncc4)ccc3O[C@H]2[C@@H](CO)O1`: “inactive”. Turning to `O=C(C[C@H]1CC[C@H]2[C@@H](COC[C@H](O)CN2C(=O)Nc2ccc(C(F)(F)F)cc2)O1)NCCc1ccncc1`, the cytotoxicity call is “inactive”.

As for `O=C(OC1Cc2c(O)cc(O)cc2OC1c1cc(O)c(O)c(O)c1-c1c(C2Oc3cc(O)cc(O)c3CC2OC(=O)c2cc(O)c(O)c(O)c2)cc(O)c(O)c1O)c1cc(O)c(O)c(O)c1` (configuration not stated), the cytotoxicity call was “inactive”. In the case of `Cc1c2oc3c(C)ccc(C(=O)OC(C)C4NC(=O)C(C(C)C)N(C)C(=O)CN(C)C(=O)C5CCCN5C(=O)C(C(C)C)NC4=O)c3nc-2c(C(=O)OC(C)C2NC(=O)C(C(C)C)N(C)C(=O)CN(C)C(=O)C3CCCN3C(=O)C(C(C)C)NC2=O)c(N)c1=O` (configuration not stated) it was “active”.

On to `C[C@@H]1CN([C@H](C)CO)C(=O)c2cccc(NS(=O)(=O)c3ccc(Cl)cc3)c2O[C@H]1CN(C)C(=O)Nc1ccc(C(F)(F)F)cc1`, for which the cytotoxicity call was “inactive”. Next, `C[C@@H]1CCCCO[C@@H](CN(C)CC2CCCCC2)[C@H](C)CN([C@H](C)CO)C(=O)c2cc(NS(=O)(=O)c3ccccc3)ccc2O1`: “inactive”; `C[C@H]1CN([C@@H](C)CO)C(=O)c2c(c3ccccc3n2C)-c2ccccc2CO[C@H]1CN(C)S(=O)(=O)c1ccc(C(F)(F)F)cc1`: “inactive”. In the case of `Cc1nc(S(=O)(=O)N[C@H]2CCS(=O)(=O)C2)cn1C` it was “active”; in that of `C=CCOC(=O)[C@@H]1[C@H]2C(=O)O[C@H](c3ccccc3)[C@H](c3ccccc3)N2[C@H](c2ccc(OCCOC(=O)[C@H]3C[C@H]4C(=O)N[C@@H](CC(C)C)C(=O)N4[C@H]3c3ccc(O)cc3)cc2)[C@@]12C(=O)Nc1ccc(I)cc12`, “inactive”; in that of `CSc1ncc(C(=O)NN)n1C`, “inactive”. Next, `CN1C(=O)c2cc(NC(=O)C3CCOCC3)ccc2OC[C@H]2O[C@H](CC(=O)NCc3ccccc3F)CC[C@@H]21`: “inactive”. In the case of `C[C@@H]1CN([C@@H](C)CO)C(=O)c2cc(C#CC3(O)CCCC3)cnc2O[C@H]1CN(C)S(=O)(=O)c1ccc(F)cc1`, the cytotoxicity call is “inactive”.
